Ten compounds from article PMC5540273 (PLoS ONE, 2017) can be followed below.

Conditions in all cases: concentration: 1 μM, replicates: in singlicate; n = 1
The subject of assay [1] is PRKD3.
The test system of assay [2] is PRKG1.
The test system of assay [3] is PRKG2.
For assay [4], the system named is T1, PRKR.
T1 construct: gene EIF2AK2

Assay [5] relates to PRKX.
The subject of assay [6] is PRP4.
Assay [7] deals with T2, PYK2.
T2 construct: gene PTK2B

The test system of assay [8] is QSK.
Assay [9] relates to RAF1.
In assay [10] the test system is RET.
In assay [11] the test system is RIOK1.
Assay [12] concerns RIOK2.
The subject of assay [13] is RIOK3.
Assay [14] deals with RIPK1.
Assay [15] has as its system RIPK2.
The test system of assay [16] is RIPK4.
The subject of assay [17] is RIPK5.
For assay [18], the system named is ROCK1.
Assay [19] has as its system ROCK2.
Assay [20] relates to ROS1.
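Further: KINOMEscan kinase panel screen.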

With `CC(C)NCC(Cc1ccccc1)NC(=O)c1cc(Br)c(-c2ccnc3[nH]ccc23)s1.Cl.Cl` (centres unmarked) [GSK1383281], the “%Inh” value is given as 81% in assay [1]; 98.8% in assay [2]; 98.8% in [3]; 16% in assay [4]; 96.5% in [5]; 24% in assay [6]. Moreover, the “%Inh” value is on record as 17% in assay [7]; 5% in assay [8]; 0% in assay [9]; 66% in assay [10]; 72% in assay [11]; 84% in assay [12]. Also, the “%Inh” value in assay [13] is 60%; in [14], 0%; in assay [15], 0%; in assay [16], 15%; in assay [17], 9%; in assay [18], 99.6%. In addition, the “%Inh” value in [19] stood at 99.6%; in assay [20], 46%.
Consider `COc1cc(Nc2ccnc3cc(-c4ccncc4)ccc23)cc(OC)c1OC.Cl` [GW494610], for which the “%Inh” value in [1] was determined as 6%; in assay [2], 8%; in assay [3], 69%; in assay [4], 0%; in [5], 0%; in [6], 27%. Further, the “%Inh” value in [7] was 16%; in assay [8] it was 84%; in assay [9] it was 23%; in assay [10], 24%; in [11], 39%; in assay [12] it was 11%. Further, the “%Inh” value in [13] is 0%; in [14], 0%; in assay [15], 83%; in [16] it was 0%; in [17], 0%; in [18] it was 31%. Moreover, the results for the “%Inh” value in assay [19] and in [20] were 14% and 16%, respectively.
For the compound `O=C(Nc1n[nH]c2nc(-c3ccccc3)ccc12)C1CC1` [SB-708999], the “%Inh” value is on record as 0% in [1]; 1% in assay [2]; 0% in [3]; 0% in assay [4]; 5% in assay [5]; 7% in assay [6]. The “%Inh” value is 0% in assay [7]; 0% in assay [8]; 23% in assay [9]; 32% in [10]; 35% in [11]; 1% in assay [12]. Moreover, the “%Inh” value in assay [13] turned out to be 37%; in assay [14] it was 63%; in [15] it was 0%; in assay [16] it was 2%; in assay [17] it was 0%; in assay [18] it was 21%. Besides, the “%Inh” value turned out to be 12% in assay [19] and 0% in [20].
Turning to `Cc1nn2c(=O)cc(N3CCO[C@H](C)C3)nc2n1Cc1cccc(Cl)c1Cl` [GSK2373693], the “%Inh” value is 45% in [1]; 4% in assay [2]; 0% in [3]; 0% in assay [4]; 9% in [5]; 14% in assay [6]. Besides, the “%Inh” value in [7] was 0%; in assay [8], 0%; in [9] it was 9%; in assay [10] it was 69%; in [11], 39%; in [12], 39%. Also, the “%Inh” value in assay [13] came to 5%; in [14], 2%; in assay [15] it was 61%; in assay [16] it was 19%; in [17], 0%; in assay [18] it was 73%. Besides, the “%Inh” value in assay [19] is given as 5%; in assay [20] it was 0%.
As for `Cc1ccc(-c2ccc3occ(-c4ccc(S(C)=O)cc4)c3c2)nn1` (centres unmarked), the “%Inh” value in assay [1] is listed as 0%; in [2], 14%; in assay [3], 0%; in [4], 0%; in assay [5], 0%; in assay [6] it was 13%. Also, the “%Inh” value is 0% in [7]; 0% in [8]; 6% in [9]; 0% in assay [10]; 0% in [11]; 10% in [12]. The “%Inh” value in assay [13] was found to be 0%; in [14] it was 0%; in [15] it was 0%; in assay [16], 0%; in [17] it was 0%; in assay [18], 6%. Also, the “%Inh” value in assay [19] and in assay [20] was 0% each time.
In the case of `O=C(O)C(F)(F)F.O=c1[nH]ccc2nc(N[C@@H]3CCNC3)nc(Nc3cc(Cl)cc(Cl)c3)c12` [GSK2188764], the “%Inh” value worked out at 96.5% in assay [1]; 61% in assay [2]; 98.5% in [3]; 76% in assay [4]; 95% in assay [5]; 63% in [6]. In addition, the “%Inh” value was 98.8% in assay [7]; 38% in assay [8]; 0% in [9]; 51% in assay [10]; 97.4% in [11]; 29% in [12]. For the same compound, the “%Inh” value is on record as 100% in assay [13]; 16% in assay [14]; 30% in [15]; 44% in assay [16]; 10% in assay [17]; 99.5% in [18]. The “%Inh” value is given as 99.7% in assay [19] and 0% in assay [20].
In the case of `COc1cccc(C2=C(Nc3cccc(O)c3)C(=O)NC2=O)c1` [SB-390771], the “%Inh” value in [1] is recorded as 7%; in assay [2], 9%; in [3] it was 81%; in assay [4] it was 15%; in assay [5], 20%; in assay [6], 41%. The “%Inh” value in assay [7] is given as 43%; in assay [8] it was 0%; in assay [9], 20%; in [10] it was 1%; in assay [11] it was 49%; in assay [12], 0%. Moreover, the “%Inh” value in assay [13] turned out to be 17%; in assay [14], 0%; in [15], 18%; in assay [16], 22%; in assay [17], 3%; in assay [18] it was 3%. In addition, the “%Inh” value in assay [19] was found to be 5%; in assay [20] it was 0%.
On to `Cc1ccc(NC(=O)c2ccc(Cl)c(Cl)c2)cc1-c1ccc(C(=O)Nc2ccncc2)cc1` [GSK1398460], for which the “%Inh” value turned out to be 23% in assay [1]; 13% in assay [2]; 0% in [3]; 7% in assay [4]; 17% in assay [5]; 0% in [6]. The “%Inh” value worked out at 13% in [7]; 0% in assay [8]; 78% in assay [9]; 38% in assay [10]; 50% in assay [11]; 0% in assay [12]. Further, the “%Inh” value was 53% in [13]; 23% in assay [14]; 11% in [15]; 6% in [16]; 4% in assay [17]; 0% in [18]. In addition, the “%Inh” value was 0% in assay [19] and 20% in assay [20].
In the case of `NCCC(NC(=O)c1cc(Br)c(-c2ccnc3[nH]ccc23)s1)c1ccccc1.O=C(O)C(F)(F)F.O=C(O)C(F)(F)F` (centres unmarked) [GSK1307810], the “%Inh” value came out at 35% in assay [1]; 97.5% in [2]; 98.2% in [3]; 17% in assay [4]; 96.9% in assay [5]; 76% in assay [6]. The “%Inh” value was found to be 0% in assay [7]; 0% in assay [8]; 9% in assay [9]; 36% in [10]; 100% in assay [11]; 97.9% in assay [12]. Moreover, the “%Inh” value in assay [13] came to 100%; in assay [14] it was 81%; in assay [15], 4%; in [16] it was 0%; in assay [17] it was 1%; in assay [18], 100%. Further, the “%Inh” value came to 99.8% in assay [19] and 29% in assay [20].
Consider `COc1cccc2c(-c3ccncc3)c(-c3ccc(F)cc3)nn12` [GW468513], for which the “%Inh” value is listed as 43% in [1]; 0% in assay [2]; 0% in assay [3]; 0% in assay [4]; 10% in assay [5]; 25% in assay [6]. Moreover, the “%Inh” value in assay [7] is 12%; in [8] it was 0%; in assay [9], 33%; in assay [10], 22%; in assay [11] it was 32%; in [12], 13%. For the same compound, the “%Inh” value is 26% in assay [13]; 0% in assay [14]; 56% in [15]; 8% in assay [16]; 0% in assay [17]; 0% in assay [18]. The “%Inh” value in assay [19] is recorded as 28%; in [20] it was 0%.
